OPRM1-OPRD1 ag – agonists of OPRM1-OPRD1 heterodimerization, primary screen, cell-based, luminescence; Mu-type opioid receptor (Homo sapiens) + Delta-type opioid receptor (Homo sapiens), …; 0.3% of 340,000 active; activation, % at 9.3 µM; cells; in the data active = activation above about 18%;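 also: 0% = vehicle-treated cells and 100% = reference agonist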
HGIII-sPLA2 inh – human group III sPLA2 inhibitors, primary screen, biochemical, QFRET, BODIPY PC-A2 liposome substrate | AID 743126, 2013 | inhibition, % at 12.2 µM | 0.56% of 370,000 active | QFRET BODIPY PC-A2 liposome hydrolysis, fluorescence;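 active = inhibition above mean plus 3 SD of compounds lying within the high and low control bounds, cut at about 19% in these data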;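 also: 0% = median of test compound wells and 100% = no enzyme DMSO wells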
m5-HT2A agonist – mouse Htr2a agonists via beta-arrestin recruitment, primary screen, cell-based, luminescence; activation, % at 7.6 µM; 0.66% of 360,000 active; 5-hydroxytryptamine receptor 2A (Mus musculus), P35363; CHO-K1 mHTR2A beta-arrestin complementation; percent of 30 µM serotonin response;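 active = activation above a run cutoff, the mean activation of all tested compounds plus 3 SD, cut at about 14% in these data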;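 also: 0% = plate median of compound wells and 100% = 30 µM serotonin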
MOR-DOR inv ag – inverse agonists of MOR-DOR heterodimerization, primary screen, cell-based, luminescence. AID 504357, 2011. 0.21% of 340,000 active. Mu-type opioid receptor (Homo sapiens) + Delta-type opioid receptor (Homo sapiens), …. inhibition, % at 9.3 µM. cell-based MOR-DOR heterodimer luminescence, inverse agonism; in the data active = inhibition above about 22%, passing the limit was not always enough;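 also: 0% = cells with DMSO and 100% = wells without cells with DMSO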
HTR5A ag – HTR5A agonists in luminescence cell assay, primary screen, counter-screen for OPRM1-OPRD1 heterodimer agonist project, full-deck HTS. 5-hydroxytryptamine receptor 5A (Homo sapiens), P47898. cell-based. activation, % at 9.3 µM. 0.61% of 340,000 active; in the data active = activation mostly above about 9.5%, no sharp cut-off; inactive = mostly below about 7.6%;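 also: 0% = cells with vehicle only and 100% = reference agonist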
Target sequence (P47898 whole entry, looked up): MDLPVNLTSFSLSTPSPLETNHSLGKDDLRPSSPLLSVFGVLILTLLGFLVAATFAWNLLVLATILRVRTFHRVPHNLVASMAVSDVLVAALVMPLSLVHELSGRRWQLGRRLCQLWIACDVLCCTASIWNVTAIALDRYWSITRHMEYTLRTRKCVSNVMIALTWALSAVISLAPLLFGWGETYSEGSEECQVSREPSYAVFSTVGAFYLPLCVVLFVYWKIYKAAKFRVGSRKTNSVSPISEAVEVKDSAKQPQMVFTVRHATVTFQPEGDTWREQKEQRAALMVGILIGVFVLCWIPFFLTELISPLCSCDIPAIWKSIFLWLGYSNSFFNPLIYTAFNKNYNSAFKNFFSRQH
HTR5A inv ag – HTR5A inverse agonists in luminescence cell assay, primary screen, counter-screen for OPRM1-OPRD1 heterodimer inverse agonist project, full-deck HTS | AID 504634, 2011 | inhibition, % at 9.3 µM | HTR5A cell line, inverse agonism | 0.083% of 340,000 active | 5-hydroxytryptamine receptor 5A (Homo sapiens), P47898; in the data active = inhibition mostly above about 23%, no sharp cut-off; inactive = mostly below about 18%;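 also: 0% = cells with DMSO and 100% = no-cell wells with DMSO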
sPLA2 confirm – human group III sPLA2 inhibitors, confirmation, biochemical, QFRET, triplicate | shares compounds with HGIII-sPLA2 inh | inhibition, % at 12.2 µM | AID 743280, 2014 | 34% of 2,000 active | recombinant hGIII-sPLA2, BODIPY PC-A2 QFRET fluorescence;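 active = mean inhibition across triplicates above the hit cutoff set in the earlier primary screen, cut at about 19% in these data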;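 also: 0% = enzyme with DMSO and 100% = DMSO wells lacking enzyme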
535nm interf – 535nm fluorescence optical interference, confirmation, artefact control for HGIII-sPLA2 inhibitor project, biochemical, QFRET; 8.5% of 2,000 active; shares compounds with HGIII-sPLA2 inh; inhibition, % at 12.2 µM; AID 743282, 2014; BODIPY FL product fluorescence interference;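 active = average inhibition above the solvent-only control mean plus 3 SD, cut at about 6% in these data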;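 also: 0% = DMSO with substrate plus product and 100% = DMSO with substrate alone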
BODIPY interf DR – 535nm fluorescence optical interference, dose response, artefact control for HGIII-sPLA2 inhibitor project, biochemical, QFRET; shares compounds with HGIII-sPLA2 inh; BODIPY FL product fluorescence interference, cell-free; IC50, µM; 240 tested, under 10 active; AID 743455, 2014;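 active = IC50 at or below 10 µM; inactive = IC50 above 10 µM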
An asterisk follows results filed as active; / = no result shown. This is a sample that favours compounds with a hit; in the whole collection about 2.2% have one here.

SMILES	OPRM1-OPRD1 ag	HGIII-sPLA2 inh	m5-HT2A agonist	MOR-DOR inv ag	HTR5A ag	HTR5A inv ag	sPLA2 confirm	535nm interf	others
O=C(/C=C/c1ccc2c(c1)OCO2)NCc1ccco1	-0.1	19.9*	8.6	0.9	-1.6	-26.3	-2.1	-6.0
Cc1nn(CC(=O)NNC(=S)Nc2ccccc2)c(C)c1[N+](=O)[O-]	0.0	19.7*	1.8	-0.1	-2.9	-26.8	21.9*	0.1
Cc1ccc([C@H](C)NC(=O)C2=C(N)N(S(=O)(=O)c3ccc(C)cc3)C(C(=O)c3ccccc3)C2c2ccccc2Cl)cc1 (stereo not given in full)	/	-8.2	/	/	/	/	/	/
CCOC(=O)NC1(C(F)(F)F)NC(=O)N(c2ccc(F)cc2)C1=O (stereo not given)	-1.9	3.5	3.4	11.0	0.6	-2.0	/	/
C=CCN1C(=O)[C@@H](CC(=O)NCc2ccccc2)[C@]2(C(=O)OC)CCCCC=C12	/	-5.4	/	/	/	/	/	/
O=C(Nc1ccc([N+](=O)[O-])cc1)c1cn(-c2ccccc2)nc1-c1cc2ccccc2o1	-2.7	20.0*	1.4	16.0	4.6	-12.2	-3.0	-8.3
COc1ccc(/C=N/N=C(\N)c2nonc2N)cc1OC	0.3	-1.0	0.5	-1.5	-1.8	-10.0	/	/
C/C(=N\NC(=O)CSCc1ccc([N+](=O)[O-])cc1)c1ccccc1O	-2.4	20.9*	-2.8	12.0	1.4	-17.8	13.8	-7.5
O=C(OCCNc1nc(-c2ccccc2)nc2ccccc12)c1cccnc1	0.7	-15.1	1.6	-5.1	3.3	-8.7	/	/
COc1ccc(OC)c(CCNC(=O)Cc2ccc(NC3=NC4CS(=O)(=O)CC4S3)cc2)c1 (stereo not given)	-0.9	2.6	-0.4	5.1	0.2	-0.9	/	/
CCCCOc1ccc(S(=O)(=O)NC(=O)C2(C)CCN2C(=O)Cc2cccs2)cc1 (stereo not given)	/	87.4*	4.7	/	/	/	-10.5	-6.1
Cc1cc(C(=O)COc2ccc3ccc(=O)oc3c2)c(C)n1Cc1cccs1	2.2	20.8*	-4.2	-11.0	2.6	0.8	1.0	-15.3
CC(C)[C@H](NC(=O)[C@H](C)NC(=O)OC(C)(C)C)C(=O)N1CCC2CCN(Cc3ccccc3)CC21 (stereo not given in full)	/	12.3	/	/	/	/	/	/
O=C(O)C1CC=CCC1C(=O)N1CCN(c2nc(-c3ccccc3Cl)c3cc(Br)ccc3n2)CC1 (stereo not given)	9.9	23.9*	-3.9	-43.2	12.2	-33.4	-20.1	-33.9
CCCCC(=O)NC(c1ccc(N(C)C)cc1)c1ccc2cccnc2c1O (stereo not given)	0.1	38.2*	-1.8	-0.7	-1.6	-7.2	26.2*	-6.8
C#CCNC(=O)C[C@H]1C[C@@]2(C(=O)OC)C(=C[C@H](C(C)(C)C)O[C@@H]2C)N(Cc2ccco2)C1=O	/	-1.7	/	/	/	/	/	/
Cc1ccc(-c2nnc(SCC(=O)c3ccc(O)c(O)c3)n2-c2ccc(Cl)cc2)cc1	/	1.6	/	/	/	/	/	/
Cc1ccc2nc(-c3cc(N)cc(N)c3)oc2c1	-2.5	23.2*	0.3	15.6	2.9	-5.8	36.2*	-2.4	BODIPY interf DR=>122
CC(C)C(N)c1csc(Nc2ccc(C(=O)c3ccccc3)cc2)n1 (stereo not given)	/	22.3*	2.7	/	/	/	6.4	-17.5
CCC(C)N(C(=O)CSc1nnc(-c2cccnc2)n1C1CCCCC1)C(C)CC (stereo not given)	/	-2.6	/	/	/	/	/	/
CCc1c(-c2n[nH]c(=S)n2Cc2ccccc2)csc1C	8.3	20.4*	-3.4	-45.8	4.2	17.9	33.2*	3.2	BODIPY interf DR=>122
O=c1c2c3c(sc2nc(N2CCNCC2)n1CCc1ccccc1)CCCCC3	3.9	19.7*	-2.3	-19.9	8.6	-9.5	1.6	-32.2
Cc1sc2cc3c(c(C(=O)c4ccccc4)[n+]2c1C)-c1cccc2cccc-3c12	/	19.0	/	/	/	/	/	/
C/C(=N\NC(=S)NCc1ccccc1)c1ccc(Br)cc1	4.7	5.1	-4.2	-22.1	0.9	-2.2	/	/
Cc1ccc(S(=O)(=O)N2CC3(COC(C)(C)OC3)C[C@H]2CON2C(C)(C)CCCC2(C)C)cc1	/	-2.0	/	/	/	/	/	/
SMILES	OPRM1-OPRD1 ag	HGIII-sPLA2 inh	m5-HT2A agonist	MOR-DOR inv ag	HTR5A ag	HTR5A inv ag	sPLA2 confirm	535nm interf	others
COc1ccccc1NC(=O)Nc1nc(CC(=O)NCc2c(F)cccc2F)cs1	-0.8	-13.2	-5.4	5.6	1.1	3.8	/	/
CC1CC(=O)Nc2ccccc2N1S(=O)(=O)c1ccc(C(F)(F)F)cc1 (stereo not given)	-3.0	0.2	-2.3	16.5	3.8	-2.2	/	/
COc1ccccc1CCNC(=O)c1ccccc1SCC(=O)N1CCCC1	-0.8	10.9	4.0	3.3	11.6	-28.7	/	/
Cc1ccc(-c2cc(C(=O)NN=Cc3c(O)ccc4ccccc34)[nH]n2)cc1C	/	26.4*	/	/	/	/	-17.0	-9.9
Cc1c(-c2csc(N)n2)c2ccccc2n1C	0.5	20.2*	-7.1	-2.4	2.7	-10.1	12.2	4.1
O=C(CNC(=S)N(Cc1ccccc1)Cc1cccnc1)NC1CCCC1	-4.3	22.8*	5.5	22.8	5.5	-20.5	3.9	-15.9
CCc1noc(C)c1C(=O)N1CCN(CC(=O)OC)CC1	/	6.4	/	/	/	/	/	/
COC(=O)[C@]12C[C@H](CC(=O)N3CCN(C(=O)C4CC4)CC3)C(=O)N(Cc3cccc4ccccc34)C1=C[C@H](C(C)(C)C)O[C@@H]2C	/	-12.1	/	/	/	/	/	/
CC(N)c1csc(Nc2ccc(C(=O)c3ccccc3)cc2)n1 (stereo not given)	/	19.6*	3.6	/	/	/	12.4	-18.5
CC(CCN1CCC(C(O)(c2ccccc2)c2ccccc2)CC1)Oc1ccccc1C#N (stereo not given)	/	-15.1	/	/	/	/	/	/
O=C(CCS(=O)(=O)c1ccccc1)Nc1cc(Cl)ccc1F	/	-3.0	/	/	/	/	/	/
CCC(=O)NC(=S)Nc1ccc(-c2nc3ccc(C)cc3s2)cc1	-0.6	19.3*	-2.0	3.2	-0.3	1.2	0.1	-7.5
COc1cc(C(=O)Nc2ccncc2)cc(OC)c1OC	-1.7	20.6*	1.1	10.2	3.0	2.7	-3.0	-8.0
CCOc1ccccc1NC(=O)Nc1ccc2c(c1)OCO2	0.5	-3.8	0.4	-2.7	-4.2	-26.0	/	/
COc1ccc(C(=O)NC(=S)NNC(=O)c2cnccn2)cc1	-2.0	3.6	4.9	10.5	-2.1	-21.6	/	/
CC(C)CNc1cccc2c1S(=O)(=O)N(Cc1cn(Cc3cccc(F)c3)nn1)Cc1ccccc1O2	/	-7.5	/	/	/	/	/	/
CCCCC(=O)NC(c1ccccc1OC)c1ccc2cccnc2c1O (stereo not given)	0.5	30.7*	-2.3	-2.5	6.1	24.0	27.7*	-11.4	BODIPY interf DR=>122

Source: PubChem BioAssay (The Scripps Research Institute Molecular Screening Center)
